About 79,000 compounds went through this panel and 15% of them were active in at least one assay; those are over-represented in the sample as a whole. A number with no mark means an inactive call. Active and inactive are the calls of the source. Rule as the data show it: active = growth inhibition above about 70%; inactive = the rest.
What was measured:
[1] = NCI Yeast Anticancer Drug Screen. Data for the rad50 strain (AID 155);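 also: 0% = growth of vehicle-only cultures of the same strain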; settings: S. cerevisiae rad50 strain growth inhibition; at 50.0 µM; hits give high values
In short: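 A DNA repair-deficient yeast mutant serves as the test organism; compound-induced growth inhibition is calculated against vehicle-treated cells.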

[2] = NCI Yeast Anticancer Drug Screen. Data for the mec2-1 strain (AID 157); settings: S. cerevisiae mec2-1 strain, at 50.0 µM, hits give high values
In short: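 Vehicle-treated cultures served as reference for growth inhibition of compound-exposed mec2-1 yeast.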

[3] = NCI Yeast Anticancer Drug Screen. Data for the sgs1 mgt1 strain (AID 161);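 also: 0% = growth of cultures given vehicle only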; settings: S. cerevisiae sgs1 mgt1 strain, at 50.0 µM, hits give high values
In short: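 Inhibition of yeast growth, normalised to vehicle-treated controls, is reported for a strain bearing genetic alterations in DNA damage repair.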

[4] = NCI Yeast Anticancer Drug Screen. Data for the cln2 rad14 strain (AID 165);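 also: 0% = growth equal to vehicle treated cultures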; settings: S. cerevisiae cln2 rad14 strain, at 50.0 µM, hits give high values
In short: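 Each compound was tested on cln2 rad14 yeast. Inhibition of growth was calculated against vehicle-exposed controls.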

[5] = NCI Yeast Anticancer Drug Screen. Data for the bub3 strain (AID 167); settings: S. cerevisiae bub3 mutant strain, at 50.0 µM, hits give high values
In short: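 Inhibition values come from growth of compound-treated mutant yeast normalised to vehicle-treated controls.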

[6] = NCI Yeast Anticancer Drug Screen. Data for the mlh1 rad18 strain (AID 175); settings: S. cerevisiae mlh1 rad18 strain growth inhibition; at 50.0 µM; hits give high values
In short: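 Vehicle-treated cultures served as the reference for growth inhibition in a yeast strain carrying DNA damage repair alterations exposed to each compound.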

| Compound | growth inhibition [1] | growth inhibition [2] | growth inhibition [3] | growth inhibition [4] | growth inhibition [5] | growth inhibition [6] |
| --- | --- | --- | --- | --- | --- | --- |
| Nc1c(Cl)c(Cl)nc(C(=O)O)c1Cl | 16% | 9% | 7.05% | 3.8% | 21.5% | 24.2% |
| O=C1c2ccccc2C2(O)C3C=CCCN3CN12 (stereo unspecified) | 2.65% | 9.1% | -1.25% | 4.15% | -4.05% | -6.75% |
| c1cc(C2N3CCCN2CC3)ccn1 (stereo unspecified) | 10% | -27.7% | -34% | -19.9% | -2.35% | -15.2% |
| O=[N+]([O-])c1ccc(SN2C3CCCCC32)c([N+](=O)[O-])c1 (stereo unspecified) | 3.85% | 11.7% | 6.1% | 7.85% | 11.8% | 22.7% |
| O=C1CC2(CCNCC2)C(=O)N1N1CCCCC1 | -2.5% | 12% | 5.9% | 7.15% | 1.45% | 5.4% |
| Cc1cc(-c2ccccc2)cc(-c2ccccc2)[o+]1 | 2.3% | -2.55% | 2% | -23% | 1% | 4.25% |
| NC(Cc1ccc(Cl)cc1)c1nn[nH]n1 (stereo unspecified) | -5.5% | 1.25% | -4.1% | -22.4% | 1.2% | -7.7% |
| [C-]#[O+].[C-]#[O+].[C-]#[O+].[C-]#[O+].[Cr].c1ccc([As](CC[As](c2ccccc2)c2ccccc2)c2ccccc2)cc1 | 22.9% | 21.4% | 8% | 6.65% | 36.2% | 29.1% |
| CCCCCCCCCCCCP(=O)(O)OCC(N)C(=O)O (stereo unspecified) | -0.9% | -21.6% | 1.5% | -7.1% | -12.8% | -17.9% |
| CSCCC(NC(=O)C(Cc1ccccc1)NC(=O)CNC(=O)CNC(=O)C(N)Cc1ccc(O)cc1)C(=O)O (stereo unspecified) | 12.4% | 2.2% | -6.45% | 26.2% | 14.4% | 16.2% |
| Cc1ccc(C[N+](C)(C)C)cc1 | 10.6% | -17.6% | 6.7% | 12.1% | -10.1% | 4.5% |
| CCCCC1(CCSC(=S)OCC)C(=O)NC(=O)NC1=O | 12.6% | -12.1% | 1.55% | -36.4% | -2.7% | -11.8% |
| CCCN(CCC)CCc1ccc(OC2=CCN(C)CC2)cc1 | -22.6% | -22.1% | 8.85% | 16.6% | -15.8% | -55% |
| NCCCN1CCN(c2ccccc2)CC1 | -0.45% | -30.2% | -12.6% | 26% | -28.6% | -39.5% |
| NC(=O)CCC(NC(=O)Cc1ccccc1)C(=O)O (stereo unspecified) (tested in a mixture with another compound) | -4.45% | -14.1% | 0.25% | -29.9% | -9.65% | 8.95% |
| CCN1/C(=C/C=C2\CCC(/C=C/c3sc4ccc(Cl)cc4[n+]3CC)=C2N(c2ccccc2)c2ccccc2)Sc2ccc(Cl)cc21 | 14.4% | 32.2% | 64.9% | 4.05% | 57.4% | 56.7% |
| CC1(C)C(=O)/C(=N\O)C[C@@]2(C)C1=CC[C@@H]1[C@@H]2CC[C@]2(C)C(=O)/C(=N/O)C[C@@H]12 | 1.55% | -5.25% | -0.05% | -45.1% | -1% | -12.1% |
| CN(C)C1(c2ccc3ccccc3c2)CSC1 | -0.4% | -16.6% | 0.55% | -16.2% | -29.8% | 2.25% |
| CC(=O)NCN(C)[N+](=O)[O-] | -9.6% | -4.95% | 8.85% | -11% | -19.8% | -6.5% |
| Cc1cc([N+](=O)[O-])c(N)c([N+](=O)[O-])c1 | -1.55% | -11.1% | -9.8% | 3.6% | -10.8% | -4.75% |
| Cc1ccc(P(=O)(O)O)cc1 | -10.9% | -15.9% | 12.1% | 2.6% | -2.2% | -14.8% |

| Compound | growth inhibition [1] | growth inhibition [2] | growth inhibition [3] | growth inhibition [4] | growth inhibition [5] | growth inhibition [6] |
| --- | --- | --- | --- | --- | --- | --- |
| CCN(CC)CC#N | 3.8% | -2.75% | -6.4% | -0.25% | 3.45% | -0.7% |
| CC(C)CCC1C(=O)NC(=O)NC1=O | -0.2% | -6.15% | -15.4% | 8.1% | -4.05% | -1.15% |
| CC(C)(C)NCC(COc1ccc([N+](=O)[O-])cc1)OP(c1ccccc1)c1ccccc1 (stereo unspecified) | 15.7% | 6.25% | 2.25% | 23.6% | 14.8% | 21.3% |
| CCOC(=S)S.[Pb] | 18.9% | 21.8% | 27.2% | 13.6% | 26.2% | 9.7% |
| COc1cc(C2c3cc4c(cc3[C@@H](OC)[C@H]3COC(=O)C23)OCO4)cc(OC)c1O (stereo partly specified) | 89.5% (active) | 90% (active) | 86.4% (active) | 85.1% (active) | 89.3% (active) | 88.7% (active) |
| CC(=[N-])CC(C)=O.CC(=[N-])CC(C)=O.[Cu+2] | 14.9% | 14.5% | 10.8% | -18.3% | -4.4% | 8.2% |
| CCCCCCCCCCC(C(=O)c1ccccc1)N1CCOCC1 (stereo unspecified) | -14.7% | -2.95% | 10.9% | -8.3% | 3.85% | -8.4% |
| CCC(=O)[O][Sn]([CH3])([CH3])[O][Sn]([CH3])([CH3])[O]C(=O)CC | -2.55% | 18.1% | -28.8% | 11.8% | -16.9% | 3.25% |
| O=C(O)C(O)(c1ccccc1)c1ccsc1 (stereo unspecified) | 4.45% | 2.15% | -8.6% | -28.9% | 1.95% | 8.8% |
| C=CC[As+](c1cccc2ccccc12)(c1cccc2ccccc12)c1cccc2ccccc12 | -61.5% | -14.1% | -15.1% | -33.4% | 5.15% | -11.5% |
| CN(C)CCNC(=O)c1cccc(COC(=O)N(CCCl)CCCl)c1[N+](=O)[O-] | 9.55% | -2.4% | 15.8% | 10.1% | -9.45% | 9.7% |
| Oc1ccc(C(c2cc3c(cc2O)OCO3)N2CCNCC2)cc1 (stereo unspecified) | 21.8% | 25.7% | 25.9% | -22.2% | 18.5% | 31.7% |
| CC(C)(C)c1cc(C=C(C#N)C#N)cc(C(C)(C)C)c1O | 4.3% | 10.6% | 7.55% | -32.8% | 48.6% | 6.45% |
| CC(C)C(O)(C(=O)OCC1=CC[N+]2([O-])CCC(O)C12)C(C)O (stereo unspecified) | -16.9% | -29.7% | -9.7% | 4% | -7.45% | -7.3% |
| c1ccc2c(c1)ccc1sc3c([n+]12)CCC3 | -0.9% | -5.65% | -18.2% | -14.5% | 2.4% | -5.3% |
| O=CNc1ccccc1 | 18.6% | 1.7% | 0.85% | 6.5% | 7.65% | 7.25% |
| COc1ccc2c(c1OC)C13CCN(C)C(C2)C12C=CC(=O)C3c1c(OC)ccc(OC)c12 (stereo unspecified) | 37.4% | 6.95% | 24.2% | 18.8% | 4.2% | 27.2% |
| CC1(C)N=C(N/N=C/c2ccccc2)SP1(=O)NNc1ncccn1 (stereo unspecified) | -7.85% | 0.95% | -20.1% | 2.35% | 3.55% | 1.25% |
| O=S(=O)(Nc1ccc(-c2ccccc2)cc1)c1ccc([As](=O)(O)O)cc1 | 38.6% | 24.7% | 54.2% | -1.65% | 18.9% | 40% |
| O=C1CCCN1 | -8.1% | -1.7% | 3.1% | -4.85% | -0.2% | -11.7% |
